# Source: PubChem BioAssay (NCI)
# This is part of a sample that, as a whole, favours compounds with a hit. Of some 83,000 tested, about 20% had one in any assay.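 Method: cells in 96-well plates; compound added at one concentration; 48 h incubation; percent growth measured; values under 10 scored active.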 Values without a mark were called inactive. Calls of active or inactive are those of the source.
# Tested on: MDA-MB-435 melanoma
# Test: NCI-60 one-dose screen, 48 h (100 = growth as untreated, 0 = no growth, -100 = all killed)
# Conditions: 10 µM
row,Compound,growth
1,CC[N+](CC)=c1ccc2nc3c(cc(NCc4ccccc4)c4ccccc43)oc-2c1,-98.9% (active)
2,N#CC1=CC2CN(Cc3ccccc3)C1C1C(=O)N(c3ccccc3)C(=O)C21 (configuration not stated),105%
3,COc1ccc(-c2nn(-c3cccc(Cl)c3)cc2-c2nc(N)[nH]c(=O)c2C#N)cc1,2.16% (active)
4,COc1cc2cc(Oc3ccc(NC(=O)Nc4ccc(Cl)c(C(F)(F)F)c4)cc3)c(C)nc2cc1OC,-25.7% (active)
5,COc1cc2cc(Oc3ccc(NC(=O)Nc4ccc(Cl)c(Cl)c4)cc3)c(C)nc2cc1OC,12.3%
6,COc1cc(-c2nn(-c3cccc(NC(=O)NCCNS(=O)(=O)c4ccc(Cl)cc4)c3)cc2-c2ccncc2)ccc1Cl,2.25% (active)
7,O=C(N/N=C/c1c(Cl)cccc1Cl)c1ccccc1Nc1cccc(C(F)(F)F)c1,110%
8,CC(=O)Nc1ccc(CC[C@H]2CCC/C=C/[C@@H]3C[C@H](O)C[C@H]3[C@H](O)/C=C/C(=O)O2)cc1,14.7%
9,Cc1cc(Cl)ccc1Nc1nc(C(F)(F)F)ccc1C(=O)N/N=C/c1c(Cl)cccc1Cl,10.5%
10,CCOC(=O)CC(S(=O)(=O)c1ccccc1)S(=O)(=O)c1ccccc1,107%
11,Cc1cc(Cl)ccc1Nc1nc(C(F)(F)F)ccc1C(=O)N/N=C/c1cccc(O)c1,56%
12,CC(C)=CCC/C(C)=C/CC/C(C)=C/CC/C=C(\C)CC/C=C(\C)CCC(=O)Nc1ccn(C2OC(CO)C(O)C2(F)F)c(=O)n1 (configuration not stated),29.9%
